In PubChem BioAssay (NCI):
About 83,000 compounds went through this panel and 20% of them were active in at least one assay; those are over-represented in the sample as a whole.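 Single-dose data. Exposure time 48 hours. Values below 10 considered active.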 A number with no mark means an inactive call. Activity calls are given as the source filed them.

Key:
Test in all cases: NCI-60 one-dose screen, 48 h (100 = growth as untreated, 0 = no growth, -100 = all killed)
Conditions in all cases: 10 µM unless noted
NCI-H23 lung = system: NCI-H23 lung
NCI-H226 lung = system: NCI-H226 lung
NCI-H322M lung = system: NCI-H322M lung
HOP-62 NSCLC = system: HOP-62 NSCLC
NCI-H460 lung = system: NCI-H460 lung
NCI-H522 lung = system: NCI-H522 lung
A549/ATCC NSCLC = system: A549/ATCC NSCLC
COLO 205 colon = system: COLO 205 colon
DU-145 prostate = system: DU-145 prostate
K-562 leukemia = system: K-562 leukemia
MALME-3M melanoma = system: MALME-3M melanoma
MDA-MB-231 breast = system: MDA-MB-231 breast
RXF 393 renal = system: RXF 393 renal
SF-268 CNS = system: SF-268 CNS
SF-295 CNS = system: SF-295 CNS
SF-539 CNS = system: SF-539 CNS
UACC-257 melanoma = system: UACC-257 melanoma
M14 melanoma = system: M14 melanoma
HCT-15 colon = system: HCT-15 colon
786-0 renal = system: 786-0 renal

| SMILES | growth (NCI-H23 lung) | growth (NCI-H226 lung) | growth (NCI-H322M lung) | growth (HOP-62 NSCLC) | growth (NCI-H460 lung) | growth (NCI-H522 lung) | growth (A549/ATCC NSCLC) | growth (COLO 205 colon) | growth (DU-145 prostate) [%] | growth (K-562 leukemia) | growth (MALME-3M melanoma) | growth (MDA-MB-231 breast) | growth (RXF 393 renal) | growth (SF-268 CNS) | growth (SF-295 CNS) | growth (SF-539 CNS) | growth (UACC-257 melanoma) | growth (M14 melanoma) | growth (HCT-15 colon) | growth (786-0 renal) |
| --- | --- | --- | --- | --- | --- | --- | --- | --- | --- | --- | --- | --- | --- | --- | --- | --- | --- | --- | --- | --- |
| CCCC[N+](CCCC)=c1ccc2nc3c(C)cc(N(CC)CC)cc3sc-2c1 | -36.2% (active) | 18.4% | 27.6% | -23.4% (active) | 2.83% (active) | -17.1% (active) | 16.7% | -41.1% (active) | 13.7 | -49.1% (active) | -78.6% (active) | -29.4% (active) | -25.8% (active) | 10.4% | -24.4% (active) | -62.5% (active) | -41% (active) | 7.11% (active) | -33.5% (active) |  |
| O=C(NN(C(=O)c1ccccc1)c1cccs1)c1ccccc1 | 103% | 99.8% | 94% | 97% | 116% | 91.3% |  | 106% | 123 | 109% | 97.3% | 93.4% | 115% | 112% | 116% | 110% | 139% | 101% | 101% | 100% |
| CCN(CC)CCOc1ccccc1-n1c(C)ccc1-c1ccccc1 | 102% | 92% | 80.1% | 106% | 44.2% | 101% | 88.2% | 70.3% | 103 | -48.1% (active) | 89% | 102% | 84.6% | 78.5% | 93% | 92.7% | 100% |  | 90.5% |  |
| COc1ccc(-n2nc3c(c2-c2ccc(OC)c(OC)c2)-c2oncc2CC3)cc1 | 93.3% | 106% | 97.7% | 94.1% | 90.3% | 18.1% | 82.5% |  |  |  | 100% | 80% | 83.8% | 84% | 84% | 114% | 110% | 93.6% | 55.9% | 78% |
| O=[N+]([O-])c1ccc2c(c1)S(=O)c1cc([N+](=O)[O-])ccc1N2 | 103% | 91.9% | 117% | 67.3% | 96.4% | 97% |  | 108% | 116 | 115% | 113% | 96.3% | 104% | 104% | 106% | 98.3% | 96.6% | 91.7% | 99% | 108% |
| O=C(CCc1nnc2sc(-c3ccc(Cl)cc3Cl)nn12)c1nc2ccccc2[nH]1 | -35.1% (active) | -78.4% (active) | -54.7% (active) | -56.9% (active) | -57.8% (active) | -74.7% (active) | -46.1% (active) |  |  |  | -26.5% (active) | -54.2% (active) | -92.9% (active) | 15.2% | -37.4% (active) | -19% (active) | -69.9% (active) | -47.5% (active) | -31.8% (active) | -94.7% (active) |
| O=C1c2nsnc2C(=O)c2c(F)c(F)c(F)c(F)c21 | -22.5% (active) | -38.2% (active) | 26.9% | -86% (active) | -51.8% (active) | -67.2% (active) | -27.9% (active) |  |  |  | -45.9% (active) | -68.2% (active) | -96.4% (active) | -15.6% (active) | -37% (active) | -74.1% (active) | -97.3% (active) | -90.8% (active) | -59.1% (active) | -97.1% (active) |
| O=C1NC(=O)/C(=C\c2ccccc2)C2=C1CCCC2 | -44.7% (active) | 92.3% | 107% | 119% | 85.5% | -87.4% (active) |  | -63.2% (active) | 25.7 | -37.8% (active) | 50.6% | 92.1% | 13.3% | 39.4% | 88.2% | 27.4% | -64.6% (active) | 36.4% | 20.9% | 61.7% |
| COc1ccc2c(c1)nc(N)c1c3cc(OC)c(OC)cc3cn21 | 56.1% | 78.2% | 84.6% | 76.9% | 20.5% | -8.03% (active) | 43.8% |  |  |  | 71.3% | 83.8% | 46.3% | 55.1% | 31% | 78.6% | 94.8% | 31.6% | 30.4% | 43.1% |
| CC[N+](CC)(CCOCCOCC[N+](CC)(CC)Cc1ccc([N+](=O)[O-])cc1)Cc1ccc([N+](=O)[O-])cc1 | 99.2% | 91.7% | 117% | 76.4% | 96.8% | 93.4% |  | 106% | 119 | 98% | 105% | 91.3% | 110% | 98.6% | 103% | 105% | 90.9% | 101% | 105% | 109% |
| N#CCCCCCn1c2ccccc2c2c3c(c4c5ccccc5[nH]c4c21)C(=O)N(O)C3=O | -5.54% (active) | 43.3% | 19.9% | 18.4% | -7.73% (active) | -53.9% (active) | 25% | 26.7% | 18.5 | 6.27% (active) | -34.6% (active) | 16.1% | -30.7% (active) | 11.3% | -17.2% (active) | -95.4% (active) | 20.5% | 11.9% | 15.9% |  |
| O=c1[nH]c(Cl)nc2c1cnn2-c1ccccc1 | 81.3% | 92.5% | 112% | 91.3% | 95.3% | 97.1% | 113% | 107% | 104 | 43% | 104% | 92.3% | 111% | 93% | 85.2% | 77.2% | 106% | 84.9% | 94.7% |  |
| COc1cc2cn3c4ccc(O)cc4nc(N)c3c2cc1OC | 0.98% (active) | 25.7% | 28.7% | 11.9% | 1.19% (active) | -39.4% (active) | 18.4% |  |  |  | 31.2% | 61.6% | 9.93% (active) | 20.8% | 9.44% (active) | -18.3% (active) | 6.97% (active) | -9.75% (active) | 31.4% | 6.11% (active) |
| Cn1cc(-c2csc(-c3cn(C)c4ncccc34)n2)c2cc(Br)cnc21 | 82% | 101% | 104% | 100% | 95.4% | 98.7% | 87% |  |  |  | 107% | 61.9% | 81.2% | 105% | 82.1% | 109% | 96.2% | 80.7% | 81.1% | 93.8% |
| COc1ccc2c(c1)nc(N)c1c3ccccc3cn21 | 79.1% | 95.3% | 88.1% | 85.6% | 72.4% | 58.1% | 75.9% |  |  |  | 65.2% | 85.5% | 77.1% | 81% | 79.5% | 94.3% | 85.9% | 63.1% | 56.4% | 92.7% |
| O=C(CCc1nnc2sc(Cc3ccccc3Cl)nn12)c1nc2ccccc2[nH]1 | 90.4% | 89.3% | 85.2% | 92.1% | 99.5% | 96.6% | 100% |  |  |  | 112% | 76.5% | 90.9% | 84.9% | 103% | 107% | 102% | 99.2% |  | 85.8% |
| Cn1cc(-c2csc(-c3cn(C)c4ncccc34)n2)c2cc(F)cnc21 | 70.5% | 94.4% | 112% | 99.1% | 84.1% | 22.2% | 73.6% |  |  |  | 80.7% | 62.6% | 82.4% | 95.4% | 69.5% | 101% | 84.1% | 62.8% | 61% | 91% |
| CC[N+](C)(CC)CCCC(C)Nc1ccnc2cc(Cl)ccc12 (centres undefined) | 102% | 96.3% | 96.5% | 113% | 102% | 108% | 107% | 107% | 97.7 |  | 104% | 114% | 125% | 91.4% | 108% | 105% | 107% | 109% | 110% |  |
| CCN(CC)c1ccc(CN(CC(=O)c2ccc(Cl)c(Cl)c2)Cc2ccccc2)cc1 | 97.6% | 90.9% | 110% | 96.9% | 101% | 106% | 107% | 104% | 104 | 103% | 108% | 99.9% | 89.9% | 102% | 107% | 108% | 112% | 103% | 99.8% |  |
| CCCCCCCCCCCCNc1ncnc2[nH]ncc12 | 51.1% | 72.9% | 99.3% | 93.4% | 79.2% | 76.1% | 71.1% | 95.4% | 85.9 | 48.7% | 84.7% | 68.6% | 96.4% | 84% | 54.8% | 77% | 50.2% | 74.2% | 84.9% |  |
